Calls of active or inactive are those of the source.
Legend:
[1] = tested on: Plasmodium falciparum Sir2 (PF13_0152, Sir2A); assay: Plasmodium falciparum Sir2A binding compounds – biochemical, small-molecule microarray, 635 nm fluorescence, primary screen (AID 1098); settings: fluorescence 635 nm, higher = more signal;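 also: score merges spot fluorescence intensity with its signal-to-noise ratio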
[2] = probe aDKK1 binding to arrayed compounds – biochemical, biotinylated probe, 635/667 nm fluorescence, primary screen (AID 1099); settings: small-molecule microarray, higher = more signal;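 also: score merges 667nm spot fluorescence with signal to noise across triplicate slides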
[3] = probe aCHRDL2 binding to arrayed compounds – biochemical, biotinylated probe, 635/667 nm fluorescence, primary screen (AID 1100); settings: small-molecule microarray, higher = more signal
[4] = change in splice reporter luminescence, either direction, cell-based, HEK293, spliceosome inhibition project, primary screen (AID 1101); settings: HEK293 splicing luciferase reporter, 24 h, higher = more signal, called active from +8 up or from −8 down;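 also: HEK293 cells carrying a splicing-competent luciferase reporter gene; test concentration not given here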
[5] = target: Fibroblast growth factor 10 (Homo sapiens) (UniProt O15520); assay: compounds binding fibroblast growth factor 10 – biochemical, small-molecule microarray, 635 nm fluorescence, primary screen (AID 1102); settings: FGF10 binding, fluorescence 635 nm, higher = more signal
[6] = tested on: glycogen synthase kinase-3 (GSK3A per assay name; protocol says GSK3B); assay: compounds binding glycogen synthase kinase-3 – biochemical, small-molecule microarray, 635 nm fluorescence, GSK3A, primary screen (AID 1103); settings: fluorescence 635 nm, higher = more signal; also: the record names both GSK3A and GSK3B
[7] = target: Epidermal growth factor receptor (Homo sapiens) (UniProt P00533); assay: compounds binding epidermal growth factor receptor – biochemical, small-molecule microarray, 635 nm fluorescence, primary screen (AID 1104); settings: EGFR binding, higher = more signal;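 also: score merges 667 nm emission intensity with spot signal to noise over triplicate slides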
[8] = target: Follistatin-related protein 3 (Homo sapiens) (UniProt O95633); assay: compounds binding follistatin-related protein 3 – biochemical, small-molecule microarray, 635 nm fluorescence, primary screen (AID 1105); settings: FSTL3 binding, higher = more signal;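 also: score merges emission near 667 nm and signal to noise per printed spot across three slides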
[9] = target: Dickkopf-related protein 1 (Homo sapiens) (UniProt O94907); assay: small molecules binding DKK1 protein – biochemical, small-molecule microarray, 635 nm fluorescence scan, primary screen (AID 1106); settings: higher = more signal;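 also: score merges emission near 667 nm with signal to noise over three replicate slides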
[10] = tested on: Inhibin beta A chain (activin A); assay: small molecules binding activin A – biochemical, small-molecule microarray, 635 nm fluorescence scan, primary screen (AID 1107); settings: INHBA, higher = more signal;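 also: mouse activin A protein probed at 4.33 µg/mL on printed slides; score merges bound-protein fluorescence near 667 nm with spot signal-to-noise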
[11] = tested on: Human papillomavirus type 1a protein E7 (residues 44-93); assay: small molecules binding HPV E7 44-93 – biochemical, small-molecule microarray, residues 44-93, 635 nm fluorescence, primary screen (AID 1108); settings: fluorescence 635 nm, higher = more signal;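 also: E7 fragment applied at 1 µg/mL in TBST for 1 h at 4 C; score combines spot fluorescence with its signal to noise ratio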
[12] = hepatitis C replication reporter changes, two-sided – Huh7 cells, luciferase reporter, HCV replication inhibitor project, primary screen (AID 1109); settings: Huh7 HCV replicon luciferase reporter, 48 h; higher = more signal;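 also: huh7 hepatoma cells harbouring a luciferase neomycin HCV replicon reporter; luciferase luminescence as measure of HCV replicon replication; test concentration not given here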
[13] = target: Left-right determination factor 2 (Homo sapiens) (UniProt O00292); assay: small molecules binding LEFTY2 protein – biochemical, small-molecule microarray, 635 nm fluorescence scan, primary screen (AID 1110); settings: higher = more signal
[14] = target: Calmodulin-1 (Homo sapiens) (UniProt P0DP23); assay: small molecules binding calmodulin-1 with EGTA – biochemical, small-molecule microarray, Cy5-labelled CALM1, profiling panel (AID 1111); settings: Cy5-CALM1 binding fluorescence, higher = more signal;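 also: labelled calmodulin applied in Tris saline Tween buffer holding calcium plus EGTA and DTT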
[15] = target: Calmodulin-1 (Homo sapiens) (UniProt P0DP23); assay: small molecules binding Ca-loaded calmodulin-1 – biochemical, small-molecule microarray, Cy5-labelled CALM1, plus calcium, artefact control for SMM control-protein annotation, profiling panel (AID 1112); settings: Cy5-CALM1 binding fluorescence, higher = more signal;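 also: score merges spot fluorescence with signal to noise from triplicate slides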
[16] = probe aWnt5a binding to arrayed compounds – biochemical, biotinylated probe, 635/667 nm fluorescence, primary screen (AID 1113); settings: small-molecule microarray, higher = more signal;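 also: score merges 667 nm fluorescence intensity with signal-to-noise per printed feature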
[17] = probe aShh binding to arrayed compounds – biochemical, biotinylated probe, 635/667 nm fluorescence, primary screen (AID 1114); settings: small-molecule microarray, higher = more signal;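 also: probe is biotin-labelled aShh protein from a stem cell growth factor screen; measures binding of labelled protein to compounds printed on the slide; score merges feature fluorescence at 667 nm with signal-to-noise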
[18] = probe aNog binding to arrayed compounds – biochemical, biotinylated probe, 635/667 nm fluorescence, primary screen (AID 1115); settings: small-molecule microarray, higher = more signal;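 also: probe is biotinylated aNog protein used at 0.15 µg/mL for 1 h at 4 C; z-score combines 667 nm fluorescence of each spot with its signal to noise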
[19] = target: Torsin-1A-interacting protein 1 (Homo sapiens) (UniProt Q5JTV8); assay: compound microarray binding of lysate hLAP1 – cell lysate, small-molecule microarray, COS7 lysate, 635/667 nm fluorescence, primary screen (AID 1116); settings: 635 nm fluorescence, higher = more signal
[20] = target: Alpha-bungarotoxin (Bungarus multicinctus) (UniProt P60615); assay: compounds binding labelled alpha-BTX control protein – biochemical, small-molecule microarray, Alexa647 label, 635/667 nm fluorescence, artefact control for SMM control protein annotation, profiling panel (AID 1117); settings: alpha-BTX-A647 binding fluorescence, higher = more signal
Chain of Alpha-bungarotoxin (Bungarus multicinctus) (P60615 whole entry, looked up): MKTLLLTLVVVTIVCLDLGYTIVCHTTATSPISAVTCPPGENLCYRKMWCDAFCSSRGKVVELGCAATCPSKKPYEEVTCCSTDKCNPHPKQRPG

Chain of Dickkopf-related protein 1 (Homo sapiens) (O94907 whole entry, looked up): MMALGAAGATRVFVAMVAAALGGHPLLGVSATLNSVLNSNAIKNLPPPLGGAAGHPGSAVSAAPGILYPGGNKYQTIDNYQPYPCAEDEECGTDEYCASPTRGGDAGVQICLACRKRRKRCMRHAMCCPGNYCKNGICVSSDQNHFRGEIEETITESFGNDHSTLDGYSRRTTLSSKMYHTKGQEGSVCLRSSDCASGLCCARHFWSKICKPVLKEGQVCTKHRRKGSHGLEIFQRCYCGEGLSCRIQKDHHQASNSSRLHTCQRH
Chain of Epidermal growth factor receptor (Homo sapiens) (P00533 whole entry, looked up): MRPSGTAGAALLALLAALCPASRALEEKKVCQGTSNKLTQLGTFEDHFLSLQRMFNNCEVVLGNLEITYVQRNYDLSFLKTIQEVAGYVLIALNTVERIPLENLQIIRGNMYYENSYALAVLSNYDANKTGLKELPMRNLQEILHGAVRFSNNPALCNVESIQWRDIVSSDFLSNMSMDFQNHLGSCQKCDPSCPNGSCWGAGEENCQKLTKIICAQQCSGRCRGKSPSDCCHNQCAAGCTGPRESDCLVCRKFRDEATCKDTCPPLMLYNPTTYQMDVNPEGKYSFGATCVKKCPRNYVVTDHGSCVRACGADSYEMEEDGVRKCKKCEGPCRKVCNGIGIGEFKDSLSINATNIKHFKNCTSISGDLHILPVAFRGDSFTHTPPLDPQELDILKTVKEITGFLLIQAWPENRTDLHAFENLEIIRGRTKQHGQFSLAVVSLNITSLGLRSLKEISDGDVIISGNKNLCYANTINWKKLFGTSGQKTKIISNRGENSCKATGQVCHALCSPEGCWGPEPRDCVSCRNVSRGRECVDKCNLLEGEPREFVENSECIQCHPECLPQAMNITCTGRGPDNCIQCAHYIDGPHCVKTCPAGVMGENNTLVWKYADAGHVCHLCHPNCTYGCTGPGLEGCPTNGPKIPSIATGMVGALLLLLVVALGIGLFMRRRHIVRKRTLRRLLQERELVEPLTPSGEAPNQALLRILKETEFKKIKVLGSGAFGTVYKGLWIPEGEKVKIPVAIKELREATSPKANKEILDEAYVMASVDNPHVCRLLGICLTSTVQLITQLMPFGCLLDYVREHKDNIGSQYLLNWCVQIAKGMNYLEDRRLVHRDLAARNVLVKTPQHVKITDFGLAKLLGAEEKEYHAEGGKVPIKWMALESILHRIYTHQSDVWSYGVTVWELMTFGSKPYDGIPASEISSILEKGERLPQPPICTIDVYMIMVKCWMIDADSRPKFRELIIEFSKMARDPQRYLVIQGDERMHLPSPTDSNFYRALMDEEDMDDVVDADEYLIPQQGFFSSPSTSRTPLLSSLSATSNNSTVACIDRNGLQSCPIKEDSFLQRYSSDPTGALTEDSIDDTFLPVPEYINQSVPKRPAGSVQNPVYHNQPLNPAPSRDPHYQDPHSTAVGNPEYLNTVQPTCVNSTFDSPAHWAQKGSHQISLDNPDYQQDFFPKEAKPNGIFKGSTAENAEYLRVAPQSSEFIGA
Chain of Follistatin-related protein 3 (Homo sapiens) (O95633 whole entry, looked up): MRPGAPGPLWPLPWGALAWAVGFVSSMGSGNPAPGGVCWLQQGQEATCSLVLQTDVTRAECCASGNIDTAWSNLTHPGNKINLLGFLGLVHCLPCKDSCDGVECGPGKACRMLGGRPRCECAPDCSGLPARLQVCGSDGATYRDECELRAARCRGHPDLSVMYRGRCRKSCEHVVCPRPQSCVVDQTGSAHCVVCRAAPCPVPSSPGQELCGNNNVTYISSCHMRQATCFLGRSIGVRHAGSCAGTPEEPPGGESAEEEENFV
Chain of Torsin-1A-interacting protein 1 (Homo sapiens) (Q5JTV8 whole entry, looked up): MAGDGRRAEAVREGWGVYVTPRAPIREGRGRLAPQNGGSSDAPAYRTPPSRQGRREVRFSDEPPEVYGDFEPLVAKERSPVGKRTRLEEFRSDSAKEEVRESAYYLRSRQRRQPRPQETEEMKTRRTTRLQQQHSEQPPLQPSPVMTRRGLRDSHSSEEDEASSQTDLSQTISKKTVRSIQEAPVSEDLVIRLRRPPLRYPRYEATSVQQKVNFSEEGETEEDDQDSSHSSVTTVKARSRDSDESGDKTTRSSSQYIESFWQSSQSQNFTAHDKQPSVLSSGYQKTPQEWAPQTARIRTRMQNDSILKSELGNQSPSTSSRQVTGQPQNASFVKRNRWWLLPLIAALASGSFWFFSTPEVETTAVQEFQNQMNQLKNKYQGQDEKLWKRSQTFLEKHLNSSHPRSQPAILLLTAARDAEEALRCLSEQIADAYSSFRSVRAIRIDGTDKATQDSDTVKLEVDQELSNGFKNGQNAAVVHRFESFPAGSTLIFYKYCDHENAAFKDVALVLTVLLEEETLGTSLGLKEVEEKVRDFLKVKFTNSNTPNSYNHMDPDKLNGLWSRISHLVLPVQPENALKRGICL
Chain of Left-right determination factor 2 (Homo sapiens) (O00292 whole entry, looked up): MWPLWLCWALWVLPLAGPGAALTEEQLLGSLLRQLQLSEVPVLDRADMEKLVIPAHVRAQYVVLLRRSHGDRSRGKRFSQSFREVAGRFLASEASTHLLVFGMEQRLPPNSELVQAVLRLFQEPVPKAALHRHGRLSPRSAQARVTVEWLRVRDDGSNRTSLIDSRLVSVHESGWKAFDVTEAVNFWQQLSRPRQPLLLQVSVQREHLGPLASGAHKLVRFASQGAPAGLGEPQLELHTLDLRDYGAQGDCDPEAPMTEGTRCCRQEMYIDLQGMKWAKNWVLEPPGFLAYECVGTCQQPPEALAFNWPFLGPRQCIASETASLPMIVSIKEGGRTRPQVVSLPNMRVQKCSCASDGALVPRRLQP
Chain of Fibroblast growth factor 10 (Homo sapiens) (O15520 whole entry, looked up): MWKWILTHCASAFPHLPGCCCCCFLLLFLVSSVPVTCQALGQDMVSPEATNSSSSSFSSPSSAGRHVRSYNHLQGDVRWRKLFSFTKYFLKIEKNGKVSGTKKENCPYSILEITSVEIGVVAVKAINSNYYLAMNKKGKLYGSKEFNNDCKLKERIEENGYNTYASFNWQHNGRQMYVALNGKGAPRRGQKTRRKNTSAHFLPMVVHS

Structure (SMILES): C[C@H]1C2=C3C(CC[C@H]4C(OCc5ccc(F)cc5C(F)(F)F)OC[C@](C)([C@@H]34)N(C(=O)OC(C)(C)C)C2)C2COC(=O)OCC21 (stereo not given in full)
- composite z-score [1]: 0.0559
- composite z-score [2]: 0.457
- composite z-score [3]: 1.28
- z-score [4]: -0.848 (inactive)
- composite z-score [5]: 0.0151
- composite z-score [6]: 0.987
- composite z-score [7]: 0.0472
- composite z-score [8]: 0.768
- composite z-score [9]: -0.648
- composite z-score [10]: 0.572
- composite z-score [11]: 1.35
- z-score [12]: -1.84
- composite z-score [13]: -0.431
- composite z-score [14]: 2.39
- composite z-score [15]: 1.06
- composite z-score [16]: 0.0232
- composite z-score [17]: 0.26
- composite z-score [18]: -0.701
- composite z-score [19]: 0.908
- composite z-score [20]: 0.771

Structure (SMILES): CN(C)C(=O)[C@@]1(Cc2ccccc2N=[N+]=[N-])COC(c2ccc(OCCCO)cc2)=N1
- composite z-score [1]: 1.54
- composite z-score [2]: 0.764
- composite z-score [3]: 0.795
- z-score [4]: -0.545 (inactive)
- composite z-score [5]: 0.629
- composite z-score [6]: 1.05
- composite z-score [7]: 0.0428
- composite z-score [8]: 0.396
- composite z-score [9]: -0.239
- composite z-score [10]: 0.0217
- composite z-score [11]: 1
- z-score [12]: -1.69
- composite z-score [13]: -0.475
- composite z-score [14]: 1.32
- composite z-score [15]: 0.202
- composite z-score [16]: 0.212
- composite z-score [17]: 0.661
- composite z-score [18]: -1.05
- composite z-score [19]: 1.04
- composite z-score [20]: 1.55

Structure (SMILES): C=CCOC(=O)[C@H]1[C@@H]2C(=O)O[C@@H](c3ccccc3)[C@@H](c3ccccc3)N2[C@@H](c2ccc(OCCOC(=O)[C@H]3C[C@H]4C(=O)N[C@@H](Cc5ccccc5)C(=O)N4[C@H]3c3ccc(O)cc3)cc2)[C@]12C(=O)Nc1ccc(I)cc12
- composite z-score [1]: 1.34
- composite z-score [2]: -0.188
- composite z-score [3]: -0.485
- z-score [4]: 0.354 (inactive)
- composite z-score [5]: 1.26
- composite z-score [6]: 0.98
- composite z-score [7]: 0.625
- composite z-score [8]: 1.46
- composite z-score [9]: 1.27
- composite z-score [10]: 0.0385
- composite z-score [11]: 1.39
- z-score [12]: -1.41
- composite z-score [13]: 0.537
- composite z-score [14]: 0.43
- composite z-score [15]: 0.0144
- composite z-score [16]: 0.0169
- composite z-score [17]: -0.333
- composite z-score [18]: -0.174
- composite z-score [19]: 0.791
- composite z-score [20]: 0.897

Structure (SMILES): CN(C)CCCCNC(=O)[C@H]1C[C@H]2C(=O)N3CCC[C@H]3C(=O)N2[C@H]1c1ccc(O)cc1
- composite z-score [1]: 0.0292
- composite z-score [2]: -1.21
- composite z-score [3]: -0.65
- z-score [4]: -2.27 (inactive)
- composite z-score [5]: -1.51
- composite z-score [6]: -0.0328
- composite z-score [7]: -0.364
- composite z-score [8]: 0.398
- composite z-score [9]: -0.414
- composite z-score [10]: -0.984
- composite z-score [11]: -1.11
- z-score [12]: 0.939
- composite z-score [13]: -0.148
- composite z-score [14]: -0.969
- composite z-score [15]: -0.949
- composite z-score [16]: -0.45
- composite z-score [17]: -0.401
- composite z-score [18]: 0.39
- composite z-score [19]: -0.206
- composite z-score [20]: -1.01

Structure (SMILES): [N-]=[N+]=Nc1ccccc1[C@@H]1OC(c2ccc(OCCCO)cc2)=N[C@]1(CCS(=O)(=O)c1ccccc1)C(=O)NCCN1CCOCC1
- composite z-score [1]: 1.25
- composite z-score [2]: 1.1
- composite z-score [3]: 1.2
- z-score [4]: -0.582 (inactive)
- composite z-score [5]: 0.832
- composite z-score [6]: 1.29
- composite z-score [7]: 0.652
- composite z-score [8]: 0.374
- composite z-score [9]: -0.0291
- composite z-score [10]: 1.28
- composite z-score [11]: 1.47
- z-score [12]: -0.485
- composite z-score [13]: 0.382
- composite z-score [14]: 0.03
- composite z-score [15]: 0.0093
- composite z-score [16]: 0.0814
- composite z-score [17]: 0.337
- composite z-score [18]: 0.675
- composite z-score [19]: 1.26
- composite z-score [20]: 0.737

Structure (SMILES): CCCCC(CC)C(O)C1C=CC2C(=O)N(c3ccccc3)C(=O)C2N1Nc1ccc([N+](=O)[O-])cc1 (stereo not given)
- composite z-score [1]: 1.31
- composite z-score [2]: 0.68
- composite z-score [3]: 0.457
- z-score [4]: 0.63 (inactive)
- composite z-score [5]: 1.01
- composite z-score [6]: 1.34
- composite z-score [7]: 0.444
- composite z-score [8]: 1.34
- composite z-score [9]: 0.155
- composite z-score [10]: 0.532
- composite z-score [11]: 1.37
- z-score [12]: -0.127
- composite z-score [13]: 0.362
- composite z-score [14]: 1.68
- composite z-score [15]: -0.371
- composite z-score [16]: -0.0519
- composite z-score [17]: -0.258
- composite z-score [18]: -0.623
- composite z-score [19]: 0.513
- composite z-score [20]: 1.27

From PubChem BioAssay
